# In PubChem BioAssay AID493168 (National Center for Advancing Translational Sciences (NCATS), 2011):
# Records with an inconclusive call do not appear. A call without a number means that no potency is given here. The source made the active and inactive calls. The call rests on the fitted dose curve; in most records, active means well fitted inhibition curve with a large enough effect; inconclusive means small, poorly fitted or top-dose-only effect, or effect the other way; inactive means flat fitted curve, though single readings scatter.
# Target: Ubiquitin carboxyl-terminal hydrolase 2 (Homo sapiens) (UniProt O75604)
# Sequence (O75604 whole entry, looked up): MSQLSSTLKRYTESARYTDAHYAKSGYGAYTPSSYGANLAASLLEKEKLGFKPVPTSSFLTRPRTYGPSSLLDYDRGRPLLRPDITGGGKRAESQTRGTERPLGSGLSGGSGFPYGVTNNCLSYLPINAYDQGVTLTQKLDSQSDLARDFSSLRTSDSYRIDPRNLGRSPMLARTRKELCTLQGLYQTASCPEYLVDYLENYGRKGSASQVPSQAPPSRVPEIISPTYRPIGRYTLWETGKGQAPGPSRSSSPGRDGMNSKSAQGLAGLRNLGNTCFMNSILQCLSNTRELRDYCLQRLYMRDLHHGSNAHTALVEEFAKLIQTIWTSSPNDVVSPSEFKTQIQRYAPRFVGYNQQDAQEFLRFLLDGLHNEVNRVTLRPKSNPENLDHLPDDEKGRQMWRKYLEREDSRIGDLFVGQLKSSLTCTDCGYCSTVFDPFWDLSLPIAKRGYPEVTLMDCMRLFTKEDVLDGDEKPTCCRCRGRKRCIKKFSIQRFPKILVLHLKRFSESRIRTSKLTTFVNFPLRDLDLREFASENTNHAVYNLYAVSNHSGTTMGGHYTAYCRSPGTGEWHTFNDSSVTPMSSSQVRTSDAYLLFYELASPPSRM
# Experiment: Confirmation Assay for Inhibitors of Ubiquitin-specific Protease USP2a Using CHOP2 as the Reporter; further: nearly all actives have a fitted effect of over 55% in size
# Conditions: USP2 core, Ub-CHOP2 coupled reporter fluorescence; series mostly up to 38.3 µM
# Summary of the method: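 Ub-CHOP2 cleavage coupled to reporter activation was read by fluorescence after 60 min at RT, with 25 nM final Ub-CHOP2 and substrate. Enzyme (10 nM final USP2 core) first sat 30 min with compound; data were normalized to NEM and fitted to concentration-response curves.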
# Potency means the concentration at half of the fitted maximal effect.
row,SMILES,Potency
1,CCOC(=O)CCCNC(=O)COC(=O)c1cccc(C)c1O,inactive
2,Cc1c(NC(=O)c2ccc(COc3ccc4ccccc4c3)o2)c(=O)n(-c2ccccc2)n1C,inactive
3,Cn1c(C(=O)NCCN2CCOCC2)cc2c(=O)n(C)c3ccccc3c21,inactive
4,O=C(CCCN1C(=O)c2ccccc2C1=O)NC1=NCCS1,inactive
5,Cc1c(O)c(CN2CCCC2)cc2c3c(c(=O)oc12)CCC3,inactive
6,Nc1ccc2nc(-c3cccc(-c4nc5ccc(N)cc5[nH]4)c3)[nH]c2c1,inactive
7,CCOC(=O)N1CCN(C(=O)CN(c2ccc(Oc3ccccc3)cc2)S(C)(=O)=O)CC1,inactive
8,CSC1=NCCN1C(=O)Cc1ccc(F)cc1,inactive
9,O=C(c1ccccc1N(Cc1ccccc1)S(=O)(=O)c1ccccc1)N1CCOCC1,inactive
10,COc1ccc(Cc2nnc(NC(=O)Cc3cccs3)s2)cc1,11.7 µM (active)
11,Cc1cc(C(=O)CSc2nnc(Nc3ccccc3F)s2)c(C)n1CC1CCCO1 (stereo not given),inactive
12,O=C(N/N=C1\CC(c2ccccc2)Oc2ccccc21)c1ccc(O)cc1 (stereo not given),inactive
13,CC(/C=N/NC(=O)c1cc(-c2cccs2)[nH]n1)=C\c1ccccc1,inactive
14,O=C(NCC(c1cccnc1)N1CCN(c2ccc(F)cc2)CC1)OCc1ccccc1 (stereo not given),inactive
15,O=C(Nc1cccc(S(=O)(=O)NC2=NCCC2)c1)c1cc(-c2ccco2)nc2ccccc12,16.5 µM (active)
16,COc1cc(/C=N/NC(=O)c2cc(-c3ccccc3)nc3ccccc23)ccc1O,inactive
17,S=c1[nH]nc(-c2cc(-c3ccco3)[nH]n2)n1-c1cccc2ccccc12,inactive
18,COc1cc(C(O)P(=O)(OC(C)C)c2ccc(N(C)C)cc2)cc(OC)c1OC (stereo not given),inactive
19,O=C1NC(=Nc2ccc3ccccc3c2)S/C1=C/c1ccco1,inactive
20,COCCNCC(=O)N1CCCCCC1,inactive

row,SMILES,Potency
1,Cc1c2c(=O)n(-c3nc4ccccc4s3)nc-2cc(O)n1Cc1ccccc1,inactive
2,O=C(COC(=O)c1c2c(nc3ccccc13)/C(=C/c1ccco1)CC2)NC1CCCC1,14.7 µM (active)
3,CCOC(=O)C1CCN(C(=O)COC(=O)c2c(C)c(CC)nc3ccccc23)CC1,inactive
4,CCn1nnnc1SCC(=O)Nc1cccc(C)n1,inactive
5,CCn1c2ccccc2c2nc3ccccc3nc21,inactive
6,CCOC(=O)COc1c(OC)cc(Cl)cc1C1Nc2ccccc2C(=O)N1c1ccccc1 (stereo not given),inactive
7,CCCc1nc(SCC(N)=O)[nH]c(=O)c1CC,inactive
8,Nn1c(Nc2ccccc2)nc2ccccc2c1=O,inactive
9,Cc1cccc(Nc2nc(NCc3ccco3)c3ccccc3n2)c1,inactive
10,Cc1cc(NC(=O)c2cccc(S(=O)(=O)N(C)C)c2)n(-c2ccccn2)n1,inactive
11,CCOc1ccc(C(=O)c2ccc(OCC)c(N)c2)cc1N,inactive
12,Cc1ccc(N2CCN(C(=O)CCc3nc4ccccc4[nH]3)CC2)c(C)c1,inactive
13,COc1ccc2cc(CN(C(=O)Nc3ccccc3)C3CCCC3)c(=O)[nH]c2c1,inactive
14,CC12CN3CC(C)(CN(C1)C3c1ccc(Cl)cc1Cl)C2O (stereo not given),inactive
15,CC(C)C(=O)Nc1ccc(C(=O)N2CCCCCC2)cc1,inactive
16,C(=N\N(c1ccccc1)c1ccccc1)/c1ccccn1,inactive
17,COc1ccc(NC(=O)C2CC(=O)OC2c2ccccc2)cc1 (stereo not given),inactive
18,COc1ccc(/C=N\NC(=O)c2cc(O)c(O)c(O)c2)cc1COc1ccc(C(=O)OCC(C)C)cc1,14.7 µM (active)
19,O=C(OCC1OC(n2ncc(=O)[nH]c2=O)C(OC(=O)c2ccccc2)C1OC(=O)c1ccccc1)c1ccccc1 (stereo not given),13.1 µM (active)
20,CCN1C(=O)CSc2ccc(C(=O)NC3CCCCC3)cc21,inactive
